Consider 36 compounds from PubChem BioAssay (EPA / NIEHS).

Values joined by “and” are separate entries in the source; they are usually repeats but may differ in a detail not shown here. Equal entries are not always repeated. Active and inactive are the calls of the source. How the source made its calls: active means hit-call score of the fitted dose curve at least 0.9, where 1 is the maximum; inactive means score below 0.9.

Read-out in this test: Urokinase-type plasminogen activator receptor (uPAR), PLAUR (gene 5329)
Put plainly: BSK_BE3C_uPAR: BioMAP Diversity Plus: BE3C Assay for Urokinase-type plasminogen activator receptor (uPAR) Biomarker Activity (AID 2283039).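 On outcome: cells exposed to compound for one day before measurement.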 The note with it: primary human bronchial epithelial cells; actives raise or lower the signal. On the procedure: BSK_BE3C is a cell-based, multiplexed-readout assay that uses bronchial epithelial cell, a human lung primary cell, with measurements taken at 24 hours after chemical dosing in a 96-well plate.BSK_BE3CAR is an assay component measured in the BSK_BE3C assay. It measures uPAR antibody related to regulation of gene expression using ELISA technology.Data from the assay component BSK_BE3CAR was analyzed into 1 assay endpoint. This assay endpoint, BSK_BE3CAR, was analyzed with bidirectional fitting relative to DMSO as the negative control and baseline of activity. Using a type of binding reporter, gain or loss-of-signal activity can be used to understand changes in the signaling as they relate to the gene PLAUR. Furthermore, this assay endpoint can be referred to as a primary readout, because this assay has produced multiple assay endpoints where this one serves a signaling function. To generalize the intended target to other relatable targets, this assay endpoint is annotated to the cytokine intended target family, where the subfamily is plasmogen activator.
The levels of cell surface (or secreted, indicated by the prefix "s") biomarker endpoints were measured by ELISA. Overt cytotoxicity to cells in confluent adherent cultures (all systems other than the BT system) was assessed by measuring total protein levels using sulforhodamine B (SRB) staining in parallel cultures at the time of biomarker measurements, indicated as SRB endpoints. For proliferation assays for adherent cell types, individual cell types are cultured at sub-confluence and relative cell numbers quantified by SRB staining at time points optimized for each system (48 h: 3C and CASM3C systems; 72 h: BT and HDF3CGF systems; 96 h: SAg system). SRB was performed by staining cells with 0.1% SRB after fixation with 10% TCA and reading wells at 560 nm.Viability and proliferation of PBMC (T cells) was quantified by Alamar Blue reduction for the SAg and BT systems. For PBMC viability (referred to as PBMC Cytotoxicity within the assay endpoint names), cells were plated (75,000/well in a 96-well plate) and then chemical samples added for 1 h before addition of activators, SEB and TSST-1 (20 ng/mL final concentration each). Cells were incubated for 90 h. Then, Alamar Blue (20 uL/well) (Invitrogen, Cat DAL1100) was added for 6 h, and the plates were read with a fluorescence microplate reader at 546/580 nm (excitation/emission). For PBMC proliferation, cells were plated and activated as above but incubated for only 16 h prior to addition of Alamar Blue. Plates were read after 6 h.
For `CC(C)C(=O)C(C)C`, the outcome was inactive. On the same count and under the same terms, the result for `CC1OC1C1CCC2(C)OC2C1` (stereo unspecified) reads “inactive”.

In the case of `O=C(c1ccc(O)cc1)c1ccc(O)cc1O`, the outcome was inactive. The same measure, in the same setting: the result for `O=c1c2ccccc2oc2ccccc12` reads “inactive”; that for `CCCCC(CC)COC(=O)c1ccccc1O` (stereo unspecified), “inactive”.

Regarding `C=CC(=O)OCC(Br)CBr` (stereo unspecified), the outcome was inactive. As to `CCCCCCCCc1ccc(Nc2ccc(CCCCCCCC)cc2)cc1`, the outcome was inactive. Turning to `CCCCNc1ccc(NCCCC)c2c1C(=O)c1ccccc1C2=O`, the AC50 was 6.83 µM (active). Turning to `O=C1CCCN1CCO`, the result was inactive. Consider `CCO[Si](C)(OCC)OCC`, for which the result was inactive. On the same count and under the same terms, with `CN1C(=O)N(C)C(O)C1O` (stereo unspecified) the entry was “inactive”; with `c1ccc2c(c1)ccc1ncccc12`, “inactive”. As to `CCCCC/C=C\C/C=C\CCCCCCCC(=O)OC`, the result was inactive. The same measure, in the same setting: with `COc1ccc2nc(N)sc2c1` the entry was “inactive”; with `N#[N+]c1ccc2c(S(=O)(=O)[O-])cccc2c1O`, “inactive”; with `c1ccc(-c2ccccn2)nc1`, “inactive”. As for `Nc1ccc(N)c(Cl)c1`, the AC50 is 11.1 µM (active) and 4.19 µM (active).

Consider `C=C[Si](OC(C)=O)(OC(C)=O)OC(C)=O`, for which the outcome was inactive. Still for that read-out and setting: the result for `O=C(Nc1ccccc1SSc1ccccc1NC(=O)c1ccccc1)c1ccccc1` reads “inactive”. With `O=C(Cl)c1cc(C(=O)Cl)cc(C(=O)Cl)c1`, the AC50 was 24.4 µM (active). The same measure, in the same setting: the result for `CCOC(=O)c1ccccc1C(=C1C=C(Br)C(=O)C(Br)=C1)c1cc(Br)c(O)c(Br)c1` reads 7.89 µM (active) and 4.27 µM (active). `CCCCC(CC)COCC1CO1` (stereo unspecified): the outcome was inactive. As for `C#CC1(O)CC[C@H]2[C@@H]3CCC4=CCCC[C@@H]4[C@H]3CC[C@@]21C` (stereo partly specified), the AC50 was 20 µM (active). Same read-out and setting: with `C=CCOc1c(Br)cc(Br)cc1Br` the figure was 25.2 µM (active).

For the compound `CCCCCCCCCCCCCCCC[N+](C)(C)CC`, the AC50 is 2.08 µM (active).

Turning to `S=C(NC1CCCCC1)NC1CCCCC1`, the outcome was inactive.

Turning to `C=CC=CC=CCCCCC`, the result was inactive. On the same count and under the same terms, with `CC(C)(c1cc(Br)c(OCCO)c(Br)c1)c1cc(Br)c(OCCO)c(Br)c1` the entry was “inactive”; with `C=CCOCC(O)CCl` (stereo unspecified), “inactive”; with `CCO[Si](CCCN=C=O)(OCC)OCC`, “inactive”. `CCOc1nc(F)cc2nc(S(=O)(=O)Nc3c(Cl)cccc3C(=O)OC)nn12`: the outcome was inactive. Still for that read-out and setting: with `COCc1c(C(C)C)nc(C(C)C)c(/C=C/[C@@H](O)C[C@@H](O)CC(=O)O)c1-c1ccc(F)cc1` the entry was “inactive”; with `O=Nc1ccc(O)cc1`, “inactive”; with `CO[Si](OC)(OC)c1ccccc1`, “inactive”. Same read-out and setting: the result for `C/C=C\C/C=C/CCCCCCCCOC(C)=O` reads “inactive”; that for `c1ccc2c(c1)ccc1cc3c(ccc4ccccc43)cc12`, “inactive”.
